Here are results for 21 compounds from PubChem BioAssay (NCATS).

Inconclusive results are not listed. Activity calls are given as the source filed them. Unless noted, calls come from the whole dose curve; as a rule, active = well fitted curve in the direction sought with a large enough effect; inconclusive = small, poorly fitted or top-dose-only effect, or another doubt; inactive = no such curve, though single readings can be large; an effect the other way counts as inactive or inconclusive.

Chain of Cytochrome P450 3A4 (Homo sapiens) (P08684 whole entry, looked up): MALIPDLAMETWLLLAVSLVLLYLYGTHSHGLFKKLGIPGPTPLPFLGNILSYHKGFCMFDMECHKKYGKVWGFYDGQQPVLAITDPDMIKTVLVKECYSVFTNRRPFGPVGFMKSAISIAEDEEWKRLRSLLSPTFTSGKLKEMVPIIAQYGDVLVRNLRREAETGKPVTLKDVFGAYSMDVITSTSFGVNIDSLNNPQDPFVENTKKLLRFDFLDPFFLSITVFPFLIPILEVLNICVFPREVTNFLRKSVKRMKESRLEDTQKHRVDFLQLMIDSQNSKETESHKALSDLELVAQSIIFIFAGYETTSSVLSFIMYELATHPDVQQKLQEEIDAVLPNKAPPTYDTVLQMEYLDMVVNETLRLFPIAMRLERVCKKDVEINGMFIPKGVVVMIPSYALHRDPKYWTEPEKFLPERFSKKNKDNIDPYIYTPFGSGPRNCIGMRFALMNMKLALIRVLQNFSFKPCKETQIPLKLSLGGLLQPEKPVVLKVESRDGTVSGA
Chain of Cytochrome P450 2C19 (Homo sapiens) (P33261 whole entry, looked up): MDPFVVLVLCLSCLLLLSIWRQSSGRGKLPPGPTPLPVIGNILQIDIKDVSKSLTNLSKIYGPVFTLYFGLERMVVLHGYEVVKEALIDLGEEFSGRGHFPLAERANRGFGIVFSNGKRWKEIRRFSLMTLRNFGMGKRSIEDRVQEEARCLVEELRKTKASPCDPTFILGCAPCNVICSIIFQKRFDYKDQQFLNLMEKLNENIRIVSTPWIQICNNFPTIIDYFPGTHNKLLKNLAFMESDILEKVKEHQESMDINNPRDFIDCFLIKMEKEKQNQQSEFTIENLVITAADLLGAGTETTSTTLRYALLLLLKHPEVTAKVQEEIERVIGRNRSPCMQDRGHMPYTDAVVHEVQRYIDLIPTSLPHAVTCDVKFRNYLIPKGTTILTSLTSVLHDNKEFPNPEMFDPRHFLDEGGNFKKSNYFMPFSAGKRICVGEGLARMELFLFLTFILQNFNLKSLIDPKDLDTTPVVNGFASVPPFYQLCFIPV

In one experiment the target is Cytochrome P450 2C9 (Homo sapiens) (UniProt P11712). Briefly: qHTS Assay for Inhibitors and Substrates of Cytochrome P450 2C9 (AID 883). For activity change, negative = inhibition: % is set by controls: 0 for no effect and ±100 for the full control effect. Note: nearly all actives have a fitted effect of over 60% in size. Note: potency is the fitted concentration of half-maximal effect. The note with it: recombinant CYP2C9, luciferin-H luminescence, 60 min; series mostly up to 57.1 µM; activity change, negative = inhibition: at the top concentration. The method, boiled down: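 Turnover of Luciferin-H (100uM, KM) by 10nM human CYP2C9 was measured over 60 min at 37C with NADPH regeneration; inhibitors and some substrates reduce luminescence. Data normalized to sulphaphenazole 57uM.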
Chain of Cytochrome P450 2C9 (Homo sapiens) (P11712 whole entry, looked up): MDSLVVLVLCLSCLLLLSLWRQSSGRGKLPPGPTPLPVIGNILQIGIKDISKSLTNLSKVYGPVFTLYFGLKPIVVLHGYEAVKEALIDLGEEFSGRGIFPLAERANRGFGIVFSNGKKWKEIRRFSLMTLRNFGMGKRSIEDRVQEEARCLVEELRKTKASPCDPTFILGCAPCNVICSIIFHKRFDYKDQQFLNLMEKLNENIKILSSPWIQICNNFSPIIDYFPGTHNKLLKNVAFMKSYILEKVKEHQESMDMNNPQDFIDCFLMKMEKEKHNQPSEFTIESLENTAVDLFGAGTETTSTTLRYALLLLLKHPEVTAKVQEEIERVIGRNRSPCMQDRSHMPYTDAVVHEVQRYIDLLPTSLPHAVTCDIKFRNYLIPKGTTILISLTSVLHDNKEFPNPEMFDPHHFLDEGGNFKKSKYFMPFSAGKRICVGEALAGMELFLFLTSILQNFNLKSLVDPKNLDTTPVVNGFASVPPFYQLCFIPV
Turning to `O=C(O)C1=CCCN(CCOC(c2ccc(C(F)(F)F)cc2)c2ccc(C(F)(F)F)cc2)C1`, the Potency was 2.51 µM (active).
With `CC(C)NC(=O)N1CC[C@@]2(CCCNC2)C1`, the “activity change, negative = inhibition” value is -13.2% (inactive).
On to `O=C(c1ccco1)N1CCC[C@@]2(CCN(Cc3ccncc3)C2)C1`, for which the Potency was 3.16 µM (active).
Take `O=C(Oc1ccccc1)N1CCC2(CC1)CN(Cc1ccncc1)C2`: the Potency was 3.16 µM (active).

Another experiment has as its target Cytochrome P450 3A4 (Homo sapiens) (UniProt P08684). Briefly: qHTS Assay for Inhibitors and Substrates of Cytochrome P450 3A4 (AID 884). For activity change, negative = inhibition: % is set by controls: 0 for no effect and ±100 for the full control effect. Note: nearly all actives have a fitted effect of over 50% in size. Note: potency is the fitted concentration of half-maximal effect. The conditions noted are these: recombinant CYP3A4, Luciferin-PPXE luminescence; series mostly up to 57.1 µM; activity change, negative = inhibition: at the top concentration. The method, boiled down:
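Luminescent readout of luciferin produced by CYP3A4 (20 nM) dealkylation of Luciferin-PPXE, 25 uM (its KM). NADPH-driven reaction ran 60 min at RT after 10 min compound preincubation; data scaled to 57 uM ketoconazole as 100% inhibition.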
On to `COc1c2c(cc3c1OCO3)CC[N+](C)=C2`, for which the “activity change, negative = inhibition” value was -17.2% (inactive).
Take `Clc1ccccc1-c1cncnc1NCCc1cnc[nH]1`: the Potency is 0.501 µM (active).
As to `CC(C)NC(=O)N1CC[C@@]2(CCCNC2)C1`, the “activity change, negative = inhibition” value was -32.5% (inactive).
Take `CC(C)NC(=O)N1CCC2(CC1)CCN(C(=O)Oc1ccccc1)CC2`: the “activity change, negative = inhibition” value is 121% (inactive).
Consider `C=C(C)c1cc2cc(C(C)=O)c(O)cc2o1`, for which the Potency was 31.6 µM (active).
For `O=C(Nc1ccccc1)N1CC2(CCN(C(=O)Oc3ccccc3)CC2)C1`, the “activity change, negative = inhibition” value is 139% (inactive).
On the same count and under the same terms, with `N#Cc1cccc(NC(=O)N2CC3(CCN(C(=O)Oc4ccccc4)CC3)C2)c1` the figure was 49.3% (inactive).

Another experiment shares this target. Description: qHTS Assay for Activators of Cytochrome P450 3A4 (AID 885). Note: nearly all actives have a fitted effect of over 65% in size. Note: potency is the fitted concentration of half-maximal effect. The conditions noted are these: recombinant CYP3A4, Luciferin-PPXE luminescence, 60 min; series mostly up to 57.1 µM; activity change, positive = activation: at the top concentration. The method, boiled down:
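Luminescent readout of luciferin formed from 25 uM Luciferin-PPXE (KM level) by 20 nM CYP3A4 in 200 mM KPO4, with 60 min NADPH-driven reaction at room temperature after 10 min compound exposure. Ketoconazole (57 uM) defined 100% inhibition.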
For `CN1CC[C@@]2(CCCN(C(=O)c3ccncc3)C2)C1`, the “activity change, positive = activation” value is -31.4% (inactive).
As for `CN1CC[C@@]2(CCCN(C(=O)Oc3ccccc3)C2)C1`, the “activity change, positive = activation” value was -71.7% (inactive).
Regarding `CC(C)NC(=O)N1CCC2(CC1)CCN(C(=O)Oc1ccccc1)CC2`, the Potency is 25.1 µM (active).
As to `CC(C)NC(=O)N1CCCC2(CCN(C(=O)Oc3ccccc3)CC2)C1`, the “activity change, positive = activation” value is -39.1% (inactive).
Take `CC(C)CN1CCCC2(CCN(C(=O)c3ccncc3)CC2)C1`: the “activity change, positive = activation” value was -68% (inactive).
As to `O=C(Nc1ccccc1)N1CC2(CCN(C(=O)Oc3ccccc3)CC2)C1`, the Potency is 15.8 µM (active).
`O=C(Oc1ccccc1)N1CCC2(CCCN(Cc3ccccc3)C2)CC1`: the “activity change, positive = activation” value was -31.9% (inactive).

The target of the next experiment is Cytochrome P450 2C19 (Homo sapiens) (UniProt P33261). Description: qHTS Assay for Inhibitors and Substrates of Cytochrome P450 2C19 (AID 899). For activity, negative = inhibition: % is set by controls: 0 for no effect and ±100 for the full control effect. Note: nearly all actives have a fitted effect of over 60% in size. Note: potency is the fitted concentration of half-maximal effect. The conditions noted are these: recombinant CYP2C19, luciferin-H EGE luminescence; series mostly up to 57.1 µM; activity, negative = inhibition: at the top concentration. The method, boiled down:
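Reactions contain 5nM enzyme, 10uM Luciferin-H EGE (KM) and 50mM KPO4; compound preincubates 10 min at 37C, NADPH regeneration starts turnover for 60 min. Luminescence after detection reagent gives activity.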
As to `c1ccc(CN2CCC3(CCNCC3)CC2)cc1`, the Potency was 5.01 µM (active).
`Clc1ccccc1-c1cncnc1NCCc1cnc[nH]1`: the Potency was 0.0126 µM (active).
Take `CC(C)NC(=O)N1CC[C@@]2(CCCNC2)C1`: the “activity, negative = inhibition” value is -37.1% (inactive).
Take `O=C(c1ccco1)N1CCC[C@@]2(CCN(Cc3ccncc3)C2)C1`: the Potency is 2.51 µM (active).

Tested on in the next experiment: not listed separately
Description: qHTS Assay for Identification of Small Molecule Agonists for Hypoxia Response Element Signaling Pathway (AID 914; active = well fitted activation curve with a large enough effect in the signal ratio, with a control signal flat, not every such curve was filed as active; the % refers to the signal ratio; note: % of control where 0% means no effect). The note with it: ME-180 (cervical carcinoma) HRE-bla reporter, beta-lactamase ratio, CoCl2, 17 h; activation: hits give high values. The method, boiled down: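 HRE-bla ME-180 cells, overnight plating in Opti-MEM with 0.5% dialyzed FBS; cpd titration + EC50 CoCl2, 17 h, 37 degrees Celsius; CCF4 2.5 h RT; 460/530 nm ratio; AC50.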
In the case of `c1ccc(CN2CC[C@@]3(CCCNC3)C2)cc1`, the activation is 10.9% (inactive).
Turning to `c1csc(CN2CC[C@@]3(CCCNC3)C2)n1`, the activation is 9.27% (inactive).
Still for that read-out and setting: in the case of `c1cnc(N2CCCC3(CCNCC3)C2)nc1` it was 6.96% (inactive); in that of `O=C(Nc1ccccc1)N1CC2(CCN(C(=O)Oc3ccccc3)CC2)C1`, -6.7% (inactive); in that of `CC(C)CN1CC2(CCN(C(=O)Oc3ccccc3)CC2)C1`, -12.9% (inactive).
Consider `N#Cc1cccc(NC(=O)N2CC3(CCN(C(=O)Oc4ccccc4)CC3)C2)c1`, for which the activation is -17.9% (inactive).
The same measure, in the same setting: with `CN1CCCC2(CCN(C(=O)c3ccco3)CC2)C1` the figure was -1.89% (inactive).
